Reference: PubChem BioAssay (Tox21)
Records with an inconclusive call do not appear. Active and inactive are the calls of the source. Unless noted, calls follow the shape of the dose curve; as a rule, active = well fitted curve in the direction sought with a large enough effect in the repeat runs; inconclusive = weak or mixed curves; inactive = no such curve, though single readings can be large; an effect the other way counts as inactive or inconclusive.

Tests used:
[1] = qHTS assay for small molecule agonists of the p53 signaling pathway (AID 651631; calls by dose curve; also: nearly all actives have a fitted effect of over 15% in size)
In short: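 Stably transfected HCT-116 cells (beta-lactamase behind p53 response elements) get compounds after a 5 h settling period; 16 h later at 37 °C, FRET substrate is loaded and fluorescence read after 2 h.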

[2] = qHTS assay for small molecules that induce genotoxicity in human embryonic kidney cells expressing luciferase-tagged ATAD5 (AID 651632); also: nearly all actives have a fitted effect of over 15% in size
In short: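 Genotoxicity read-out via ATAD5-luciferase: HEK293T cells, 16 hr compound incubation at 37C, Amplite detection.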

[3] = qHTS assay for small molecule agonists of the p53 signaling pathway - cell viability (AID 651633; calls by dose curve;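 also: p53RE-bla HCT reporter cells with a stable beta-lactamase p53 reporter; nearly all actives have a fitted effect of over 30% in size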)
In short: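 Viability counter-read: CellTiter-Glo luminescence (30 min, room temperature) in the same p53RE-bla plates. These plates had been exposed to compounds for 16 h at 37 C.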

[4] = qHTS assay for small molecules that induce genotoxicity in human embryonic kidney cells expressing luciferase-tagged ATAD5 - cell viability (AID 651634; calls by dose curve; also: nearly all actives have a fitted effect of over 25% in size)
In short: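 Live-cell protease activity (CellTiter-Fluor, fluorescence) indicates viability. HEK293T cells with luciferase-tagged ATAD5; 15.5 hr compound treatment at 37C.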

[5] = qHTS assay for small molecule disruptors of the mitochondrial membrane potential - cell viability (AID 720634; calls by dose curve;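 also: human HepG2 liver cancer cells; nearly all actives have a fitted effect of over 20% in size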)
In short: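 Human hepatoma HepG2 cells were treated for 1 hr with test chemicals, then given m-MPI dye and CellTiter-Glo. Cell viability reflects luminescence proportional to cellular ATP.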

[6] = qHTS assay to test for compound auto fluorescence at 590 nm (red) in HepG2 cells (AID 720674)
In short: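 Red autofluorescence (Ex/Em 540/590 nm, Rose Bengal sodium equivalents) was measured in HepG2 cells, 2,000 per well in MEM plus 10% FBS, plated overnight at 37 C. Readings were taken 1 hr after adding 23 nL compound or DMSO, at 37 C and 5% CO2.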

[7] = qHTS assay to test for compound auto fluorescence at 535 nm (green) in HepG2 cells (AID 720675)
[8] = qHTS assay to test for compound auto fluorescence at 460 nm (blue) in HEK293 cells (AID 720678)
In short: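 HEK293 cells (2,000 per well, medium with 10% dialyzed FBS) attached for 4-5 hr at 37C, then received compound and stood overnight at 37C, 5% CO2. Blue fluorescence was read at Ex/Em 405/460 nm and expressed relative to triamterene.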

[9] = qHTS assay to test for compound auto fluorescence at 590 nm (red) in HEK293 cells (AID 720679)
In short: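 HEK293 cells (2,000/well, medium with 10% dialyzed FBS) attached for 4-5 hr at 37C, received 23 nL compound and were incubated overnight at 37C, 5% CO2. Red fluorescence was then read at 540/590nm Ex/Em, referenced to Rose Bengal sodium.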

[10] = qHTS assay to test for compound auto fluorescence at 535 nm (green) in HEK293 cells (AID 720680)
[11] = qHTS assay to test for compound auto fluorescence at 460 nm (blue) in HEK293 cell free culture (AID 720681)
In short: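 Blue fluorescence (Ex 405/Em 460 nm, triamterene-equivalent) was read immediately after pin transfer of compound or DMSO into medium (DMEM, 10% FBS) without cells.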

[12] = qHTS assay to test for compound auto fluorescence at 535 nm (green) in HEK293 cell free culture (AID 720682)
In short: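 Using fluorescein as calibrant, autofluorescence was quantified at 485/535 nm in cell-free DMEM containing 10% FBS after pintool addition of compound or vehicle.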

[13] = qHTS assay to test for compound auto fluorescence at 590 nm (red) in HEK293 cell free culture (AID 720683)
In short: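 Red-channel autofluorescence of compounds in culture medium (DMEM, 10% FBS), no cells, measured at 540/590 nm. Rose Bengal sodium is the reference fluorophore for equivalence.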

[14] = qHTS assay to test for compound auto fluorescence at 590 nm (red) in HepG2 cell free culture (AID 720684)
In short: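 Steps: dispense MEM/10% FBS medium, no cells; pin compound or DMSO vehicle; read red channel, Ex/Em 540/590 nm. Output given as Rose Bengal sodium equivalents.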

[15] = qHTS assay to test for compound auto fluorescence at 460 nm (blue) in HepG2 cell free culture (AID 720685)
In short: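 Compound (23 nL) or DMSO pinned into cell-free MEM with 10% FBS; blue fluorescence read at 405/460 nm excitation/emission, expressed as auto-fluorescence equivalency to triamterene.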

[16] = qHTS assay to test for compound auto fluorescence at 535 nm (green) in HepG2 cell free culture (AID 720686)
[17] = qHTS assay to test for compound auto fluorescence at 460 nm (blue) in HepG2 cells (AID 720687)
In short: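 Blue-channel autofluorescence (Ex/Em 405/460 nm, triamterene-equivalent) was measured after 1 hr compound exposure at 37 C, 5% CO2. Cells were HepG2, plated overnight at 37 C in MEM plus 10% FBS.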

[18] = target: Glucocorticoid receptor (Homo sapiens) (UniProt P04150); assay: qHTS assay to identify small molecule agonists of the glucocorticoid receptor (GR) signaling pathway (AID 720691; active = well fitted activation curve with a large enough effect in the signal ratio in the repeat runs, not every such curve was filed as active; the % refers to the signal ratio; also: potency is read from the fitted curve at half-maximal effect); conditions: GR-bla HeLa, beta-lactamase reporter ratio, 18 h; activation: at 62.4 µM (top of the series)
In short: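 Beta-lactamase reporter activity, read as fluorescence intensity, was measured in GR-bla HeLa cells exposed to compounds for 18 h at 37 C and then loaded with LiveBLAzer B/G FRET substrate for 2 h at room temperature.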

[19] = target: Glucocorticoid receptor (Homo sapiens) (UniProt P04150); assay: qHTS assay to identify small molecule antagonists of the glucocorticoid receptor (GR) signaling pathway (AID 720692; active = well fitted inhibition curve with a large enough effect in the signal ratio in the repeat runs, not every such curve was filed as active; the % refers to the signal ratio)
In short: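 Fluorescence from cleaved LiveBLAzer B/G FRET substrate reports GRE-driven beta-lactamase in HeLa cells; compounds are tested against 5 nM dexamethasone (final) over 18 h at 37 C, substrate incubation 2 h at room temperature.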

Measured: Potency

Sequence of Glucocorticoid receptor (Homo sapiens) (P04150 whole entry, looked up): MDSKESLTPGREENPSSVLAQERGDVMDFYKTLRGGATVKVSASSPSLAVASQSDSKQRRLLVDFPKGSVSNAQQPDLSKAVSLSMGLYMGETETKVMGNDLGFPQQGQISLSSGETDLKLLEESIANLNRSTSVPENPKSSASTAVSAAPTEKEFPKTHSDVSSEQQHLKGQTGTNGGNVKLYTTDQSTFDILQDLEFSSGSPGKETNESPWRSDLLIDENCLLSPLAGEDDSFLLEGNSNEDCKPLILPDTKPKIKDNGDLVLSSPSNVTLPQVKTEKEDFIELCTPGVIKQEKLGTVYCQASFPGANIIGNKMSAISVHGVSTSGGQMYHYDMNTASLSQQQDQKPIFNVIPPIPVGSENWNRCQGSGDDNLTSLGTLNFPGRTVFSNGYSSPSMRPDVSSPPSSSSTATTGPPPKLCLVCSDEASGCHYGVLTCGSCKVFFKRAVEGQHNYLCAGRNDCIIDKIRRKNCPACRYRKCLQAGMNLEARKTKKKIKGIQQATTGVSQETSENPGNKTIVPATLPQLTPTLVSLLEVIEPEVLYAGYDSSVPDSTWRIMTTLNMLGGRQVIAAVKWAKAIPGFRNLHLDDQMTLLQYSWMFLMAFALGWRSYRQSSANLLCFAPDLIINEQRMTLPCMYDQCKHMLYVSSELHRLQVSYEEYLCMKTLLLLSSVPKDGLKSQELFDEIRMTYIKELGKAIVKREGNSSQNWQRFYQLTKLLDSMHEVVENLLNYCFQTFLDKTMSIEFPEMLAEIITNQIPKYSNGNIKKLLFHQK

CC(O)[C@@H]1NC(=O)[C@H](CCCCN)NC(=O)[C@@H](Cc2c[nH]c3ccccc23)NC(=O)[C@H](Cc2ccccc2)NC(=O)[C@@H](NC(=O)[C@H](N)Cc2ccccc2)CSSC[C@@H](C(=O)N[C@H](CO)[C@@H](C)O)NC1=O (some centres not stated)
inactive: all assays above

CCC(=O)OCC(=O)[C@@]1(OC(=O)CC)[C@H](C)C[C@H]2[C@H]3[C@H]([C@@H](O)C[C@@]21C)[C@@]1(C)C=CC(=O)C=C1C[C@H]3Cl
active: [18] 20.4 nM
not listed: [19]
inactive: all other assays above

C[C@@](Cc1ccc(O)c(O)c1)(NN)C(=O)O
inactive: all assays above

C[C@]12CC[C@@H]3c4ccc(OS(=O)(=O)O)cc4CC[C@H]3[C@@H]1CCC2=O
not listed: [19]
inactive: all other assays above

OC[C@H]1O[C@@H](O[C@H]2[C@H](O)[C@@H](O)[C@H](O)O[C@@H]2CO)[C@H](O)[C@@H](O)[C@@H]1O
inactive: all assays above

CCCc1ccc(C(=O)O)cc1
not listed: [19]
inactive: all other assays above

Cc1ccccc1OCC(O)CNCCOc1ccc(C(N)=O)cc1 (configuration not stated)
inactive: all assays above

C#CCOc1ccc2c(C)cc(=O)oc2c1
not listed: [19]
inactive: all other assays above

CS(=O)(=O)c1ccc(C2=C(c3ccccc3)C(=O)OC2)cc1
inactive: all assays above

CC(C)(C)C(=O)OCOC(=O)[C@@H]1N2C(=O)[C@@H](N=CN3CCCCCC3)[C@H]2SC1(C)C
not listed: [9] | [17] | [18] | [19]
inactive: all other assays above

NCCCNCCCCNC(=O)C(O)NC(=O)CCCCCCN=C(N)N (configuration not stated)
not listed: [8]
inactive: all other assays above

CC(=O)N(CC(C)C(=O)O)c1c(I)cc(I)c(N)c1I (configuration not stated)
not listed: [15]
inactive: all other assays above

CC(C)(C)NC[C@H](O)COc1ccccc1C1CCCC1
not listed: [9] | [17]
inactive: all other assays above

Nc1c(Br)cc(Br)cc1CNC1CCC(O)CC1 (configuration not stated)
not listed: [6] | [19]
inactive: all other assays above
